Measured values taken from PubChem BioAssay AID588458 (Sanford-Burnham Center for Chemical Genomics, 2011).
Out of some 360,000 compounds screened, about 3,000 (0.83%) were called active. Rule as the data show it: active = inhibition above about 50%; inactive = the rest. Shown is part of a subset that was picked to be rich in actives.

Molecular target: DNA (cytosine-5)-methyltransferase 1 (Homo sapiens) (UniProt P26358)
Experiment: inhibition of DNA methyltransferase DNMT1 – biochemical, molecular beacon, fluorescence, HinP1I cleavage, uHTS, primary screen (AID 588458)
Conditions: at 10 µM, stronger effect = higher value

DNA (cytosine-5)-methyltransferase 1 (Homo sapiens), sequence (P26358 504-1616 limits assumed): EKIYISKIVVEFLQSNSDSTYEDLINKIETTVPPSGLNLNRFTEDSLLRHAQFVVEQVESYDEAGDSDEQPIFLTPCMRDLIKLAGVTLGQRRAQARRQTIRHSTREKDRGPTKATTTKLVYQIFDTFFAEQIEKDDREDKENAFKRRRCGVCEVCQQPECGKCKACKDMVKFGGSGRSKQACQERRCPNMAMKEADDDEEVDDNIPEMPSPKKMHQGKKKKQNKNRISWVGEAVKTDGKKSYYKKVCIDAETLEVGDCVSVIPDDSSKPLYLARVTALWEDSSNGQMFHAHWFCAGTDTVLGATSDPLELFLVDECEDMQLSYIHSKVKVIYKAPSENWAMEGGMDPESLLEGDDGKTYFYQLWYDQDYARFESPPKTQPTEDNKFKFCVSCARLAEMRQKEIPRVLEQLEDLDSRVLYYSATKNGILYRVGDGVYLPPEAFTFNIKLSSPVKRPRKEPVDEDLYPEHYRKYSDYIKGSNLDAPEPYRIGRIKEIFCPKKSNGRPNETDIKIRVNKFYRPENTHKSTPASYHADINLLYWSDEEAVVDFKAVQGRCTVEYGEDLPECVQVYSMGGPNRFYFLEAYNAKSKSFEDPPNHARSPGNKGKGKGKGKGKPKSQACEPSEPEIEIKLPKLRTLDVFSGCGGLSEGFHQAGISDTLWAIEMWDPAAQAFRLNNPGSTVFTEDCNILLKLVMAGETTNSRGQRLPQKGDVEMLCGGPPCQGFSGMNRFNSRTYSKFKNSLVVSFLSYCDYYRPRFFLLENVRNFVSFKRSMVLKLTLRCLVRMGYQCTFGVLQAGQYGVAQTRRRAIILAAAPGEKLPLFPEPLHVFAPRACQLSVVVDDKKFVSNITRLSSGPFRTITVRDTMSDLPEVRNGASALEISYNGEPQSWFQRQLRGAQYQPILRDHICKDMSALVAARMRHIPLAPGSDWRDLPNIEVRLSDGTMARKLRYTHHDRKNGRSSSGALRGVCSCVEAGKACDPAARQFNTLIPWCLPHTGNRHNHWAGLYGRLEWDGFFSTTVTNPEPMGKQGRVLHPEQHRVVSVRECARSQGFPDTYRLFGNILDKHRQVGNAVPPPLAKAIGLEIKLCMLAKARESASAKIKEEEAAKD

Row | Compound | inhibition (reported as % activation of signal)
1 | CC(=O)Nc1ccc(Nc2c3ccccc3nc3ccccc23)cc1 | 57.2% (active)
2 | Cc1cc(C)cc(OCC(=O)Nc2ccc(N3CCOCC3)cc2N2CCOCC2)c1 | -5.22% (inactive)
3 | COc1cccc(CN(C)CC(=O)Nc2sc3c(c2C#N)CCC3)c1 | -0.9% (inactive)
4 | COc1cccc(NC(=O)CSc2nccn(-c3ccc4c(c3)OCCO4)c2=O)c1 | 0.94% (inactive)
5 | Cc1ccc(NS(=O)(=O)c2c(C)[nH]c(C)c2C(=O)N2CCCCC2)c(C)c1 | 12.2% (inactive)
6 | O=C(Nc1ccnn1C1CCN(Cc2cccc(OCCO)c2)CC1)C1CCCC1 | -0.78% (inactive)
7 | CSc1ccccc1NC(=O)C(C)N1C(=O)c2ccccc2S1(=O)=O (stereo not given) | -0.34% (inactive)
8 | COc1ccc2[nH]c3nc(SCC(=O)NC4CC4)nnc3c2c1 | 2.16% (inactive)
9 | CN(Cc1nc2ccc(F)cc2[nH]1)Cc1nc(CC2CC2)no1 | 52.1% (active)
10 | COc1ccccc1NC(=O)C(CC(=O)O)Cc1cc(C)cc(C)c1 (stereo not given) | 7.02% (inactive)
11 | CN(C)/C=C(/C(=O)c1ccc(Cl)cc1)S(=O)(=O)c1ccccc1 | 70% (active)
12 | FC(F)(F)c1ccc(-c2cccc3c2C2CC3CCN2Cc2ccccc2)cc1 (stereo not given) | 5.02% (inactive)
13 | CC(C)C(=O)Nc1oc(-c2ccccc2)cc1C#N | 1.41% (inactive)
14 | O=C(NC(Cc1ccccc1)C(=O)O)/C(=C\c1ccccc1)NC(=O)c1ccco1 (stereo not given) | -3.34% (inactive)
15 | CN(C)CCNC(=O)c1cccc(-c2cnc3c(NC=O)cc(-c4cccc(C(F)(F)F)c4)cn23)c1 | -1.67% (inactive)
16 | CCOC(=O)c1c(NC(=S)NC(=O)/C=C/c2cccs2)sc(C)c1C | 58.9% (active)
17 | CC(C)(C)n1nc(Cc2cccc3ccccc23)c(C#N)c1N | 3.39% (inactive)
18 | CN(Cc1cc2cc(F)ccc2[nH]1)Cc1nc(-c2cnccn2)no1 | 0.73% (inactive)
19 | O=C(Nc1ccc(Cl)cc1)c1cccc(OC(=S)N2CCOCC2)c1 | 0.14% (inactive)
20 | O=C(Nc1cccc2cccnc12)c1ccc2sc([C@H]3C[C@H](O)[C@@H](CO)O3)nc2c1 | -5.28% (inactive)
21 | Cc1ccc(-c2nn(-c3ccccc3)cc2/C=C2\SC(=S)N(CCCCCC(=O)O)C2=O)o1 | 87.9% (active)
22 | CC(C)Oc1ccc(CC(=O)NNC(=S)Nc2ccc(Br)cc2)cc1 | -8.54% (inactive)
23 | NC(=O)CCC(NS(=O)(=O)c1ccc(Cl)cc1)C(=O)NCc1ccccc1Cl (stereo not given) | 4.11% (inactive)

Row | Compound | inhibition (reported as % activation of signal)
24 | O=C(NCc1ccco1)C1CCCN(S(=O)(=O)c2cnc[nH]2)C1 (stereo not given) | -1.66% (inactive)
25 | CC(=O)N1CCN(C(=O)c2cc(-c3ccc(C)o3)nc3ccccc23)CC1 | 1.05% (inactive)
26 | O=C(OCC(=O)N1CCCC1=O)c1cc(S(=O)(=O)N2CCOCC2)ccc1Cl | 0.37% (inactive)
27 | Nc1ncnc(Nc2cccc(Cl)c2Cl)n1 | 0.57% (inactive)
28 | CC1C(c2ccccc2)=[N+]([O-])C2(CCCC2)N1O (stereo not given) | 1.84% (inactive)
29 | COc1cc(-c2nnc(NC(=O)C3=COCCO3)o2)cc(OC)c1OC | 0.63% (inactive)
30 | O=C(CN1CCCSc2ccccc21)N1CCN(S(=O)(=O)c2cccc(F)c2)CC1 | 89.2% (active)
31 | COc1ccc(Cc2cc(-c3ccc(F)cc3)n[nH]c2=O)cc1 | -1.27% (inactive)
32 | CCS(=O)(=O)C1=NSC2=NC(=O)/C(=C\c3ccc(OS(=O)(=O)c4ccccc4)cc3)C(=N)N21 | -8.29% (inactive)
33 | Clc1ccc(C2=CSC3=Nc4cccc5cccc(c45)N23)cc1 | 61.1% (active)
34 | CC(=O)Nc1ccc(S(=O)(=O)Nc2cc(C)cn(Cc3ccc(C)cc3)c2=O)cc1 | -4.47% (inactive)
35 | COc1ccccc1-c1oc2ccccc2c1C#CCCCCO | -0.24% (inactive)
36 | O=[N+]([O-])c1cc(S(=O)(=O)Nc2cccc(Cl)c2)ccc1N=Nc1c(O)[nH]c2ccccc12 | 56.3% (active)
37 | OCC[C@H]1C[C@H](O)[C@@H](O)[C@]2(CCCCO2)O1 | 5.49% (inactive)
38 | O=C(NC1(C(F)(F)F)NC(=O)N(Cc2cccnc2)C1=O)c1ccccc1Cl (stereo not given) | 5.41% (inactive)
39 | CCN(CC)c1ccc(NC(=O)c2ccc(Cl)nc2)cc1 | -2.12% (inactive)
40 | O=C1CSc2ccc(S(=O)(=O)NCc3ccccc3)cc2N1 | -1.62% (inactive)
41 | CC1(C)CC(=O)C(C=NCCC2=CCCCC2)=C(O)C1 | 6.68% (inactive)
42 | COc1ccc(N2C(=O)CNC2=S)cc1 | 0.19% (inactive)
43 | CC(Sc1cccc[n+]1[O-])C(=O)Nc1cccc(S(=O)(=O)N2CCOCC2)c1 (stereo not given) | 1.02% (inactive)
44 | COc1ccc(CCNC(=O)CC2SC(=Nc3cc(C)cc(C)c3)NC2=O)cc1OC (stereo not given) | 1.89% (inactive)
45 | O=C(NC1CCCC1)C(NS(=O)(=O)c1ccc(Br)s1)c1ccccc1 (stereo not given) | 3.01% (inactive)
46 | O=C(NNC(=O)c1cc(-c2ccccc2Cl)nc2ccccc12)c1csc(N2CCOCC2)n1 | 1.75% (inactive)

Row | Compound | inhibition (reported as % activation of signal)
47 | CC(C)(C)C(=O)N(Cc1ccccc1)c1ccccn1 | -1.5% (inactive)
48 | CC(C(=O)NC1CCS(=O)(=O)C1)N1C(=O)/C(=C/c2ccc(Cl)cc2)SC1=S (stereo not given) | -2.43% (inactive)
49 | O=C1CC(Cc2ccc(Cl)cc2)C(=O)N1c1cc(Cl)ccn1 (stereo not given) | 1.99% (inactive)
50 | CCc1ccc(NC(=O)C(=O)NNC(=O)c2cccs2)cc1 | 1.5% (inactive)
51 | O=C(CN1C(=O)/C(=C\c2ccccc2F)SC1=S)Nc1nc2ccccc2s1 | -44.4% (inactive)
52 | O=C(Nc1ccccc1)c1cc2ccccc2[nH]1 | -1.95% (inactive)
53 | O=C(Cc1ccc([N+](=O)[O-])cc1)NCCS(=O)(=O)N1CCN(c2ccccc2)CC1 | -1.35% (inactive)
54 | C=CC[C@H](CC(=O)NCCO)C(=O)N[C@@H](COC(=O)[C@@H](CC=C)Cc1ccc(F)cc1)Cc1c[nH]c2ccccc12 | -10.1% (inactive)
55 | CCN1C(=O)c2cccc3c(N)ccc1c23 | 51.2% (active)
56 | CN(C(=O)CC1C(=O)NCCN1Cc1ccc(F)cc1Cl)C1CCCCC1 (stereo not given) | -5.76% (inactive)
57 | CCOC(=O)c1cccc(NC(=O)C2CCCN(S(=O)(=O)c3cnc[nH]3)C2)c1 (stereo not given) | 76.5% (active)
58 | COc1ccc(-n2c(SCC(=O)Nc3sc4c(c3C#N)CCCC4)nnc2-c2ccc(O)cc2)cc1 | 67.7% (active)
59 | O=C(COC(=O)CSc1nnc(-c2ccc(Cl)cc2)o1)Nc1cc(Cl)cc(Cl)c1 | 3.58% (inactive)
60 | CC(NC(=O)COc1ccc(-c2ccccc2)cc1)C1CCCO1 (stereo not given) | -1.92% (inactive)
61 | COc1ccc(C(=O)N2CCN(c3ccc(C(C)=O)cc3F)CC2)cc1S(=O)(=O)NC1CC1 | 3.83% (inactive)
62 | CC(=O)NC1C(Oc2ccc(C)cc2)OC2COC(c3ccco3)OC2C1O (stereo not given) | 3.51% (inactive)
63 | CCOc1cc(NC(=O)c2ccco2)c(OCC)cc1NC(=O)COc1ccccc1 | 67.3% (active)
64 | Cn1c(=O)c2[nH]c(NCC3CCCO3)nc2n(-c2ccccc2)c1=O (stereo not given) | 3.06% (inactive)
65 | Cc1c(-c2ccccc2)n[nH]c1C(=O)N=Nc1c(O)[nH]c2ccccc12 | 47.8% (inactive)
66 | COc1ccc(C(=O)/C=C/c2ccc(-c3ccccc3)cc2)cc1CSCC(=O)O | 56% (active)
67 | O=C(COc1ccc(Cl)cc1)Nc1ccccc1CO | 0.96% (inactive)
68 | COc1ccccc1-n1nnnc1S(=O)(=O)Cc1ccc(Cl)cc1 | 22% (inactive)
69 | CC1CN(C(=O)c2cccc(NS(=O)(=O)c3ccc(Br)cc3)c2)CC(C)O1 (stereo not given) | 6.97% (inactive)

Row | Compound | inhibition (reported as % activation of signal)
70 | CCc1c(C)c2c(C)[nH]nc2oc1=O | -3.15% (inactive)
71 | O=C(COC(=O)CCC(=O)c1cccs1)NCc1ccco1 | 72.8% (active)
72 | CCOC(=O)Cc1csc(NC(=O)COc2ccc3c(C)cc(=O)oc3c2)n1 | -0.49% (inactive)
73 | CCC1(C)Cc2c(sc3[nH]c(=S)n(Cc4ccccc4)c(=O)c23)CO1 (stereo not given) | -3.04% (inactive)
74 | CC1CCCCC1NC(=O)c1cc(=O)[nH]c2ccccc12 (stereo not given) | 3.02% (inactive)
75 | CC(C)c1cc(C(=O)N/N=C/c2ccoc2)c(O)c(C(C)C)c1 | 13.8% (inactive)
76 | CCC[C@@H]1C[C@@]1(CCC)[C@@H](NC(=O)c1ccccc1)c1ccc(C(=O)OC)cc1 | -1.36% (inactive)
77 | COc1ccc(-c2ccc3c(c2)[C@@H]2C[C@H](N(C)S(=O)(=O)c4ccccc4)[C@H]([C@H](C)O)C(=O)N2CC3)cc1 | -4.42% (inactive)
78 | COc1ccc(NC(=O)CC2C(=O)NC3CCCCC3N2C(=O)c2ccc(F)cc2)cc1 (stereo not given) | 4.5% (inactive)
79 | Cc1cn([C@H]2C[C@H](O)[C@@H](/C=C/C(=O)NCCCc3ccccc3)O2)c(=O)[nH]c1=O | 1% (inactive)
80 | Cc1ccc2c(CN3CCN(S(=O)(=O)c4ccccc4C(F)(F)F)CC3)cc(=O)oc2c1 | -2.32% (inactive)
81 | CCOc1ccc(-n2cnnn2)cc1S(=O)(=O)N1CCC(C)CC1C (stereo not given) | 4.44% (inactive)
82 | COCCNC(=O)CCCn1c(=O)c2ccccc2n(Cc2cccc([N+](=O)[O-])c2)c1=O | -1.32% (inactive)
83 | COc1ccc2c(c1)c(=O)c(C(=O)c1ccc(Cl)cc1)cn2CC(=O)Nc1ccc(F)cc1 | 59.8% (active)
84 | COc1ccc(C2=NOC(C(=O)NCc3ccco3)C2)cc1OC (stereo not given) | 1.36% (inactive)
85 | O=C(NNC1=NCCC1)c1cccc(S(=O)(=O)N2CCCCC2)c1 | 2.1% (inactive)
86 | COc1cccc(C(=O)Nc2ccc(N3CCCC3)cc2)c1 | 91.3% (active)
87 | N/C(=N\S(=O)(=O)c1cc(C(F)(F)F)cc(C(F)(F)F)c1)c1cccs1 | 3.6% (inactive)
88 | CCNC(=O)C1CCCN(C(=O)c2cc(F)ccc2C)CC1 (stereo not given) | 58% (active)
89 | COc1ccc(CC(=O)NCc2nnc(SCC(=O)Nc3ncc(C)s3)n2C)cc1 | -1.25% (inactive)
90 | COc1ccc(NC(=O)C2C3C=CC(C3)C2C(=O)NCc2ccccn2)c(OC)c1 (stereo not given) | 1.26% (inactive)
